# From article PMC7862700, “An all-to-all approach to the identification of sequence-specific readers for epigenetic DNA modifications on cytosine”
# Columns and labels:
# Assay in all cases: DAPPL (digital affinity profiling via proximity ligation, sequencing); 10 mM Tris-HCl pH 7.5, 50 mM NaCl, 1 mM DTT, 4% glycerol, room temperature, 30 min; GST-TFs on glutathione beads, 16-mer random dsDNA library, 0.1% formaldehyde crosslink after washing; high values mean tight binding
# [1] = molecular target: T1, FEV (Homo sapiens, UniProt Q99581 1-238); settings: protein: recombinant; tags: N-terminal GST; dsDNA, one strand shown
# T1 sequence: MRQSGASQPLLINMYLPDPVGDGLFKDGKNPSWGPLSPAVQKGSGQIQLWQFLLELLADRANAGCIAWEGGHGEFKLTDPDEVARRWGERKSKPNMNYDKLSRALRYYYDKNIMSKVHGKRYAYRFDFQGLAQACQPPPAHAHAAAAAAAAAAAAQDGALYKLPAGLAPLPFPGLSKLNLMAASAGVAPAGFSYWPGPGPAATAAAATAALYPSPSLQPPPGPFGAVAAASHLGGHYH
# Procedure, shortened: (§1)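 Human transcription factors carrying a GST fusion were produced in yeast, bound to glutathione beads, tagged with DNA barcodes and pooled together with a tag-only sample. Each pool was held with 200 nmole of a random double-stranded 16-mer DNA library in Tris/NaCl/DTT/glycerol buffer for 30 min at room temperature, then washed, crosslinked in 0.1% formaldehyde, proximity-ligated with BsaI/T4 ligase (1 h, 37 °C), PCR-amplified and sequenced on an Illumina NextSeq500. Binding signal is the read frequency of each hexamer for a given factor divided by its frequency in the tag-only sample.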
# [2] = molecular target: ETV5 (Homo sapiens, UniProt P41161 1-510); settings: protein: recombinant; tags: N-terminal GST; dsDNA, one strand shown
# ETV5, sequence (P41161 whole entry): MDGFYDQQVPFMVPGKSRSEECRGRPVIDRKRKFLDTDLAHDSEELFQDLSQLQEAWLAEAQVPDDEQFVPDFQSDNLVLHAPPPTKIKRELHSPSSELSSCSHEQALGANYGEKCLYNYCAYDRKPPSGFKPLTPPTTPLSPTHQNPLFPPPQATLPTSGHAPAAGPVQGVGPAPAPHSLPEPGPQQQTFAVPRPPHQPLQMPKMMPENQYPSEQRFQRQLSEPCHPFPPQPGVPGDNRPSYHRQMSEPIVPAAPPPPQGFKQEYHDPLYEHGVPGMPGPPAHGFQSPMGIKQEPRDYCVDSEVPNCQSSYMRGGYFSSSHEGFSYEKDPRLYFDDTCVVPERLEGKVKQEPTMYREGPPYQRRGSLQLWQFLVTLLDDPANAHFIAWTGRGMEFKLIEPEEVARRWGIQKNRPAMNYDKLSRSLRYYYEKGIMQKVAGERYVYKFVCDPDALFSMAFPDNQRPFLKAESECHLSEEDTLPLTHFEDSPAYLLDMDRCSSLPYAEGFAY
# Procedure, shortened: as §1
# [3] = molecular target: HSF1 (Homo sapiens, UniProt Q00613 1-529); settings: protein: recombinant; tags: N-terminal GST; chain copies: 3; dsDNA, one strand shown
# HSF1, sequence (Q00613 whole entry): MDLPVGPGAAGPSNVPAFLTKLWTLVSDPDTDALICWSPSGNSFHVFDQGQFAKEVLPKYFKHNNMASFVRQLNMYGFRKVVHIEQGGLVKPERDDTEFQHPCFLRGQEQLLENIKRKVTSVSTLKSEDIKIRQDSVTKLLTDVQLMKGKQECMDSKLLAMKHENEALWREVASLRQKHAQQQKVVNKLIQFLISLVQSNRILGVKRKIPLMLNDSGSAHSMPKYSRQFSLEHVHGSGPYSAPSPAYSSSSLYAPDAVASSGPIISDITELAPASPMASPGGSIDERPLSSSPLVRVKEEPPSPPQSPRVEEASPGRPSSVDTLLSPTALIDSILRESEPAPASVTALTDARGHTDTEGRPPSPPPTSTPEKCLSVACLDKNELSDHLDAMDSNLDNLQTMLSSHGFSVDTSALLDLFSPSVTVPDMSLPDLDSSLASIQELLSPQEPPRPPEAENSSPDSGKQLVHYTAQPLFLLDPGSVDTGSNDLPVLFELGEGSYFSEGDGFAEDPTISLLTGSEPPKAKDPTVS
# Procedure, shortened: as §1
# [4] = molecular target: T2, SPIC (Homo sapiens, UniProt Q8N5J4 1-248); settings: protein: recombinant; tags: N-terminal GST; dsDNA, one strand shown
# T2 sequence: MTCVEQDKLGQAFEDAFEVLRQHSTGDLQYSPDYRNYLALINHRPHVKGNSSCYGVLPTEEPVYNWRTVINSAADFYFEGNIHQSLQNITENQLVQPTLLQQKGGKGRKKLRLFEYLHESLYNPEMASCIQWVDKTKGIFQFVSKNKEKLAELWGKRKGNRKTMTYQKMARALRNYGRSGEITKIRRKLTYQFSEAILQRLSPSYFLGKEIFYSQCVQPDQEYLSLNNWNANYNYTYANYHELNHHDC
# Procedure, shortened: as §1
# [5] = molecular target: ELF4 (Homo sapiens, UniProt Q99607 1-663); settings: protein: recombinant; tags: N-terminal GST; dsDNA, one strand shown
# ELF4, sequence (Q99607 whole entry): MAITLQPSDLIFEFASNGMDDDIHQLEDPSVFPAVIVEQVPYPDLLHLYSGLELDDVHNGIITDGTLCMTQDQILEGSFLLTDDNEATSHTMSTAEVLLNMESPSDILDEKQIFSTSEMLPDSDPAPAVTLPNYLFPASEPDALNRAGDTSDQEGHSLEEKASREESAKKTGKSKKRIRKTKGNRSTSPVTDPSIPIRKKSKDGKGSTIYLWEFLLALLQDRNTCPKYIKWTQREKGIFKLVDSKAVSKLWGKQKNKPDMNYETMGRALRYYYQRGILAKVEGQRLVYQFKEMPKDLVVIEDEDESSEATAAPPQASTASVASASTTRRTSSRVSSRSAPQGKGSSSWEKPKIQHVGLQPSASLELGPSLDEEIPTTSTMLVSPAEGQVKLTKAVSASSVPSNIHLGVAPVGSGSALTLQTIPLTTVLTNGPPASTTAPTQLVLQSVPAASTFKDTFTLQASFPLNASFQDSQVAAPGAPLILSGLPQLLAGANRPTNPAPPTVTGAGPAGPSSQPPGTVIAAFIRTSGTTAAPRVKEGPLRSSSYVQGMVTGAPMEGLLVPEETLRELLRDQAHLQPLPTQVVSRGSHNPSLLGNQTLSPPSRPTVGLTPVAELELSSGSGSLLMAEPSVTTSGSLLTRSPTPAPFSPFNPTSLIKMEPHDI
# Procedure, shortened: as §1
# [6] = molecular target: T3, ELK4 (Homo sapiens, UniProt P28324-2 1-405); settings: protein: recombinant; tags: N-terminal GST; dsDNA, one strand shown
# T3 sequence: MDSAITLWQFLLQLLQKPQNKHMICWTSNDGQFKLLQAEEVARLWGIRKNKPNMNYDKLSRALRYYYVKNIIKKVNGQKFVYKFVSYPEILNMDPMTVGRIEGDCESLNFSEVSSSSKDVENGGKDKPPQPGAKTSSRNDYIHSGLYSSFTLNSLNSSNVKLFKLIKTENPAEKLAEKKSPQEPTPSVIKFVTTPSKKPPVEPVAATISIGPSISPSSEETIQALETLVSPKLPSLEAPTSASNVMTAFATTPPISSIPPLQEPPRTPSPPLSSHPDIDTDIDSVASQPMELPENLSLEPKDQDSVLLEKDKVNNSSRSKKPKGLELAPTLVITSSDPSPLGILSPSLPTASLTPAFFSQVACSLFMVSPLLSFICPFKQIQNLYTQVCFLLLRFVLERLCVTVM
# Procedure, shortened: as §1
# [7] = molecular target: T4, ETV2 (Homo sapiens, UniProt O00321 1-342); settings: protein: recombinant; tags: N-terminal GST; dsDNA, one strand shown
# T4 sequence: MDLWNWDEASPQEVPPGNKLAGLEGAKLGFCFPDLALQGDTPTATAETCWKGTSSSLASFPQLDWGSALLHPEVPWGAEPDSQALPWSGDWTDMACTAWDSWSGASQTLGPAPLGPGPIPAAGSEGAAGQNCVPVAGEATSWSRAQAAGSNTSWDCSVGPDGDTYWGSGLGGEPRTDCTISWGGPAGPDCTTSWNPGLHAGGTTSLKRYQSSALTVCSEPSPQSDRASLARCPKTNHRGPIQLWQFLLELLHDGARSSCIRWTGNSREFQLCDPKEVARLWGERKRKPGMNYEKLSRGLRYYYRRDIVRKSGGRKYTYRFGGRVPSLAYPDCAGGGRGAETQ
# Procedure, shortened: as §1
# [8] = molecular target: T5, ELF3 (Homo sapiens, UniProt P78545 1-371); settings: protein: recombinant; tags: N-terminal GST; dsDNA, one strand shown
# T5 sequence: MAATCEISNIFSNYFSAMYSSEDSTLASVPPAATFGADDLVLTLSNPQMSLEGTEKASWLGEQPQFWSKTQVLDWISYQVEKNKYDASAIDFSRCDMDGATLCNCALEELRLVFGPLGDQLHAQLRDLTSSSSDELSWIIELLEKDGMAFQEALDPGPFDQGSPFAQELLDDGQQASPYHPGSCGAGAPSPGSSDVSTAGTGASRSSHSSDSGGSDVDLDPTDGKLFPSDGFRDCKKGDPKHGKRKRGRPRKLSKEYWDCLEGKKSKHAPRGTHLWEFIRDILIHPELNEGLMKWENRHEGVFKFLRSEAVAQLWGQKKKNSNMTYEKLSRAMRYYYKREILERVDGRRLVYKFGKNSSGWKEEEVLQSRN
# Procedure, shortened: as §1
# [9] = molecular target: CRX (Homo sapiens, UniProt O43186 1-299); settings: protein: recombinant; tags: N-terminal GST; dsDNA, one strand shown
# CRX, sequence (O43186 whole entry): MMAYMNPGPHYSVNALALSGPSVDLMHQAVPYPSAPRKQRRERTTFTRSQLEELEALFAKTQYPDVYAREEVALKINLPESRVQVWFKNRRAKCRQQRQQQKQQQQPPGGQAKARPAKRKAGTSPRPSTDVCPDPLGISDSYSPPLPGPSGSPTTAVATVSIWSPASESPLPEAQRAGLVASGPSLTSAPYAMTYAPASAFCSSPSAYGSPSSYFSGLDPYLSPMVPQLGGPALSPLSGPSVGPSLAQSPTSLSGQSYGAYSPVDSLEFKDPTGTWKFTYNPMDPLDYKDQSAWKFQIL
# Procedure, shortened: as §1
# [10] = molecular target: ETV1 (Homo sapiens, UniProt P50549 1-477); settings: protein: recombinant; tags: N-terminal GST; dsDNA, one strand shown
# ETV1, sequence (P50549 whole entry): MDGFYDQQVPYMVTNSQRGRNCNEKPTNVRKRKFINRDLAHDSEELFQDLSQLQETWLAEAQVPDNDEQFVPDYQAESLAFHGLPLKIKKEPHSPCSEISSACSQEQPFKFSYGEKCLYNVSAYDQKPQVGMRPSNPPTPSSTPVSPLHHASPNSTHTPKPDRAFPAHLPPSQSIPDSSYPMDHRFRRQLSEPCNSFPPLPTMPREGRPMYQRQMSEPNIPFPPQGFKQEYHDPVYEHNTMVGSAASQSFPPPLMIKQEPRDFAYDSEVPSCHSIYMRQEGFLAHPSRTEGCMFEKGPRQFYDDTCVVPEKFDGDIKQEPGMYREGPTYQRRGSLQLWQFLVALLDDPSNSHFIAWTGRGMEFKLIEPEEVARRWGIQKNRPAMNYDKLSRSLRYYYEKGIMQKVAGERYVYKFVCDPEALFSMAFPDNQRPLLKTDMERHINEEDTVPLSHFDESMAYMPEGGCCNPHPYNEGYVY
# Procedure, shortened: as §1
# [11] = molecular target: T6, ERF (Homo sapiens, UniProt P50548 1-548); settings: protein: recombinant; tags: N-terminal GST; dsDNA, one strand shown
# T6 sequence: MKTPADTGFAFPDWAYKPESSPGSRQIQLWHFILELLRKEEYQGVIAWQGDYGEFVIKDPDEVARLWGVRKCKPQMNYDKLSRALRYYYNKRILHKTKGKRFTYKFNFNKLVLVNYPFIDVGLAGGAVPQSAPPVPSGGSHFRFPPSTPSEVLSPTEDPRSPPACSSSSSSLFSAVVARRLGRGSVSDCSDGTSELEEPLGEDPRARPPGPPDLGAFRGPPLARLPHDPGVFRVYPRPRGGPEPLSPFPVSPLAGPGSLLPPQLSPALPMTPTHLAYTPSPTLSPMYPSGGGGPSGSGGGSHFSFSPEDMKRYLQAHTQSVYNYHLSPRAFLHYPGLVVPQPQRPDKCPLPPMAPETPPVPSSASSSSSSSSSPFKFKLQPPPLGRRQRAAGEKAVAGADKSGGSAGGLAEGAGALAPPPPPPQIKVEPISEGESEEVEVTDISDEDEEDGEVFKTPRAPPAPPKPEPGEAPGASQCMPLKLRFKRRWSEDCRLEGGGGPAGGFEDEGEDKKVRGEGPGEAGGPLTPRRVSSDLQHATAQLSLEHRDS
# Procedure, shortened: as §1
# [12] = molecular target: T7, ETV3L (Homo sapiens, UniProt Q6ZN32 1-361); settings: protein: recombinant; tags: N-terminal GST; dsDNA, one strand shown
# T7 sequence: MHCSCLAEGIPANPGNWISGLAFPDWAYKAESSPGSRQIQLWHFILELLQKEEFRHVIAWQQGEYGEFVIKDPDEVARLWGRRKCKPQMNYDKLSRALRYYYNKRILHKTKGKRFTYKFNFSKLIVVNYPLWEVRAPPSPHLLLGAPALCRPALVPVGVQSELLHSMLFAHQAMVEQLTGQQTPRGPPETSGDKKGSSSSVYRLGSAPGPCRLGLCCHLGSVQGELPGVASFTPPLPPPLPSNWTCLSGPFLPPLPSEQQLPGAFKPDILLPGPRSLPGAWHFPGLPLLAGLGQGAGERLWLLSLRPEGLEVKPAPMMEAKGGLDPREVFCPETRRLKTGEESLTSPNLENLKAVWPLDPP
# Procedure, shortened: as §1
# [13] = molecular target: T8, ETS2 (Homo sapiens, UniProt P15036 1-469); settings: protein: recombinant; tags: N-terminal GST; dsDNA, one strand shown
# T8 sequence: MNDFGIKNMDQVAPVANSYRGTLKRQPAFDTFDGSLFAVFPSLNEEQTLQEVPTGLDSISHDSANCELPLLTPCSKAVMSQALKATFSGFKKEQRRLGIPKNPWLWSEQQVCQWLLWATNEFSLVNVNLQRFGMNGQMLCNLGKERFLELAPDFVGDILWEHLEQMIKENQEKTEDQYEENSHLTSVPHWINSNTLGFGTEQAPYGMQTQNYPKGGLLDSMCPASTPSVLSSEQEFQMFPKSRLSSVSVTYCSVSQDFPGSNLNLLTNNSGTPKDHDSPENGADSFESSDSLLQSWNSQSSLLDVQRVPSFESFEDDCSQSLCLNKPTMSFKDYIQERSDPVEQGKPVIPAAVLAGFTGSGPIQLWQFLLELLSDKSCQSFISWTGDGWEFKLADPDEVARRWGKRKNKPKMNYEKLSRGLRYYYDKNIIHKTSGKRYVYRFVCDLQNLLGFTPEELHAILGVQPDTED
# Procedure, shortened: as §1
# [14] = molecular target: T9, SPDEF (Homo sapiens, UniProt O95238 1-335); settings: protein: recombinant; tags: N-terminal GST; dsDNA, one strand shown
# T9 sequence: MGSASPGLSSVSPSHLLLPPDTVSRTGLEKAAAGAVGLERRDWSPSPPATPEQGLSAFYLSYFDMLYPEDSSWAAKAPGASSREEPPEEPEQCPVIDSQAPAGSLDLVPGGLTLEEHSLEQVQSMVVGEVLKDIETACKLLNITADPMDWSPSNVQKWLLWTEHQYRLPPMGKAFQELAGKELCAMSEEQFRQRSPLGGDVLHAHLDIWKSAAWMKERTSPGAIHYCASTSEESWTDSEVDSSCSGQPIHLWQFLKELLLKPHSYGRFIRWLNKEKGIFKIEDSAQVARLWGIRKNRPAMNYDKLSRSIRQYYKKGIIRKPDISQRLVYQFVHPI
# Procedure, shortened: as §1
# [15] = molecular target: T10, ETV7 (Homo sapiens, UniProt Q9Y603 1-341); settings: protein: recombinant; tags: N-terminal GST; dsDNA, one strand shown
# T10 sequence: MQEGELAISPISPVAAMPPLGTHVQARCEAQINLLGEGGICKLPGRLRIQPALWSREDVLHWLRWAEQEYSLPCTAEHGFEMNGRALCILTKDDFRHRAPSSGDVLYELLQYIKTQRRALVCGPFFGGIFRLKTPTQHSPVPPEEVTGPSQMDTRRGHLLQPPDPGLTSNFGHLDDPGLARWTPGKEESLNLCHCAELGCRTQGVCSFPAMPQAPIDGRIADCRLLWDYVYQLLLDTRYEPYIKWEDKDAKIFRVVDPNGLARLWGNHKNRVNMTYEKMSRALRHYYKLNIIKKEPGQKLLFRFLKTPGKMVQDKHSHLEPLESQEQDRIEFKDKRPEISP
# Procedure, shortened: as §1
# [16] = molecular target: T11, ELF5 (Homo sapiens, UniProt Q9UKW6-2 1-255); settings: protein: recombinant; tags: N-terminal GST; dsDNA, one strand shown
# T11 sequence: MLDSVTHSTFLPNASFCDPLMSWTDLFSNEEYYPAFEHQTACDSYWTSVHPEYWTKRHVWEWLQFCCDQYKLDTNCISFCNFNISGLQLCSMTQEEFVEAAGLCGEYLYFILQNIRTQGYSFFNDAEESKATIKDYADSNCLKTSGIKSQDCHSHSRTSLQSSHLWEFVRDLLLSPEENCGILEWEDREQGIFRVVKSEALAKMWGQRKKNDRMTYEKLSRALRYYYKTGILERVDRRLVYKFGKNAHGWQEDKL
# Procedure, shortened: as §1
# [17] = molecular target: T12, ETV3 (Homo sapiens, UniProt P41162-2 1-143); settings: protein: recombinant; tags: N-terminal GST; dsDNA, one strand shown
# T12 sequence: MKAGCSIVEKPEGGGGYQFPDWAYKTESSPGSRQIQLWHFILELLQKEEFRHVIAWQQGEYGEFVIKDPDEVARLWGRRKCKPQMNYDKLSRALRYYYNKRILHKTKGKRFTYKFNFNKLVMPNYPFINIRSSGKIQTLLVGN
# Procedure, shortened: as §1
# [18] = molecular target: ETV6 (Homo sapiens, UniProt P41212 1-452); settings: protein: recombinant; tags: N-terminal GST; dsDNA, one strand shown
# ETV6, sequence (P41212 whole entry): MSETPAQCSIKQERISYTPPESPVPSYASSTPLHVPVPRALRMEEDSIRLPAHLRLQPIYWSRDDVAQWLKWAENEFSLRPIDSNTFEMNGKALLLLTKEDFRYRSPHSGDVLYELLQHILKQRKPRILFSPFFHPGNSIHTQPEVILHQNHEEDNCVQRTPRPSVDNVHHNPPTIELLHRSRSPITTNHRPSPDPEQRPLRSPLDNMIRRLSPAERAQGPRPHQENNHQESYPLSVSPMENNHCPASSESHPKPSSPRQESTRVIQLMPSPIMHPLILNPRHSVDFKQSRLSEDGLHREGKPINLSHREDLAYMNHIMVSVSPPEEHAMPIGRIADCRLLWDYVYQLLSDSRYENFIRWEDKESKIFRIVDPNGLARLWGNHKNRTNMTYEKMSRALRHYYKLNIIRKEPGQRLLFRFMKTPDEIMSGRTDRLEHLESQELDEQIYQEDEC
# Procedure, shortened: as §1
sequence,measurement,setting,value
ATCCGC,binding signal,[1],"2.09 fold enrichment (6-mer frequency, TF over GST control)"
same,binding signal,[2],"1.78 fold enrichment (6-mer frequency, TF over GST control)"
same,binding signal,[3],"1.58 fold enrichment (6-mer frequency, TF over GST control)"
same,binding signal,[4],"1.68 fold enrichment (6-mer frequency, TF over GST control)"
same,binding signal,[5],"1.65 fold enrichment (6-mer frequency, TF over GST control)"
same,binding signal,[6],"1.6 fold enrichment (6-mer frequency, TF over GST control)"
same,binding signal,[7],"1.9 fold enrichment (6-mer frequency, TF over GST control)"
same,binding signal,[8],"1.62 fold enrichment (6-mer frequency, TF over GST control)"
same,binding signal,[9],"2.06 fold enrichment (6-mer frequency, TF over GST control)"
same,binding signal,[10],"1.8 fold enrichment (6-mer frequency, TF over GST control)"
same,binding signal,[11],"1.71 fold enrichment (6-mer frequency, TF over GST control)"
same,binding signal,[12],"1.84 fold enrichment (6-mer frequency, TF over GST control)"
same,binding signal,[13],"1.89 fold enrichment (6-mer frequency, TF over GST control)"
same,binding signal,[14],"2.36 fold enrichment (6-mer frequency, TF over GST control)"
same,binding signal,[15],"1.79 fold enrichment (6-mer frequency, TF over GST control)"
same,binding signal,[16],"2.26 fold enrichment (6-mer frequency, TF over GST control)"
same,binding signal,[17],"1.92 fold enrichment (6-mer frequency, TF over GST control)"
same,binding signal,[18],"1.66 fold enrichment (6-mer frequency, TF over GST control)"
